Source: PubChem BioAssay (NCATS)
Several values for one entry are separate records, joined by “and”; a condition that tells them apart may be missing. Identical values can stand only once. Records with an inconclusive call do not appear. Activity calls are given as the source filed them. Unless noted, the call rests on the fitted dose curve; in most records, active means well fitted curve in the direction sought with a large enough effect; inconclusive means small, poorly fitted or top-dose-only effect, or another doubt; inactive means no such curve, though single readings can be large; an effect the other way counts as inactive or inconclusive.

How the values were obtained:
[1] = biological target: Cytochrome P450 1A2 (Homo sapiens) (UniProt P05177); assay: p450-cyp1a2 (AID 410; calls by dose curve;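 further: -100% = full effect of reference inhibitor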)
Chain of Cytochrome P450 1A2 (Homo sapiens) (P05177 whole entry, looked up): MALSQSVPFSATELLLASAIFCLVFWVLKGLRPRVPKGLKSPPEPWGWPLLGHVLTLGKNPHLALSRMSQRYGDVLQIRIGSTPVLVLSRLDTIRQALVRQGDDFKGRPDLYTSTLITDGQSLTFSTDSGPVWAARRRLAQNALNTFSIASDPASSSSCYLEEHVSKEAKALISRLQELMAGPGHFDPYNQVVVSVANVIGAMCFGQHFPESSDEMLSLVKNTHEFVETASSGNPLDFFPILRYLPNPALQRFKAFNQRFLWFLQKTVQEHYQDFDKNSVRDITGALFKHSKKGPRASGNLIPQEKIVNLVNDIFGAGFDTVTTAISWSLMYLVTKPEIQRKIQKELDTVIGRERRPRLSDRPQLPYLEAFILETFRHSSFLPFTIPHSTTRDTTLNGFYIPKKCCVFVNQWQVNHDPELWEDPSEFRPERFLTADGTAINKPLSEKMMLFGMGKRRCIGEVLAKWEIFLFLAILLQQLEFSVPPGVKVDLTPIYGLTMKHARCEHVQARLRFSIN
Method in brief: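 Human CYP1A2 (20nM) demethylated Luciferin-ME at its Km (100uM) in 100mM KPO4. After 10 min compound preincubation, NADPH regeneration ran the reaction 60 min at room temperature. Luciferin was read by luminescence, normalized to 57 uM furafylline.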

[2] = NFAT Signaling Pathway (AID 444; active means well fitted curve in either direction with a large enough effect, not every such curve was filed as active;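 further: carbachol stimulus at about its EC50 of 1 µM final; on the % scale 0 is the no-effect control and ±100 the full control effect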); conditions: Jurkat NFAT-bla M1, carbachol, beta-lactamase ratio, 5 h; at 17.2 µM (top of the series)
Method in brief: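 Read-out: CCF4 FRET ratio (460 nm/530 nm) after 1 h RT dye loading, used for %activity and AC50 from titration series. Cells: Jurkat NFAT-β-lactamase/M1 line, treated with compound plus 1 uM carbachol for 5 h, 37 °C.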

[3] = biological target: Glucocorticoid receptor (Homo sapiens) (UniProt P04150); assay: GR-GFP Redistribution (AID 450;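 active means compounds whose dose series gives a full or clear partial fitted curve of increased nuclear translocation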; further: potency means the concentration at half of the fitted maximal effect); conditions: U2OS GR-GFP nuclear translocation, laser cytometry, 2 h
Chain of Glucocorticoid receptor (Homo sapiens) (P04150 whole entry, looked up, the tested form may be a part): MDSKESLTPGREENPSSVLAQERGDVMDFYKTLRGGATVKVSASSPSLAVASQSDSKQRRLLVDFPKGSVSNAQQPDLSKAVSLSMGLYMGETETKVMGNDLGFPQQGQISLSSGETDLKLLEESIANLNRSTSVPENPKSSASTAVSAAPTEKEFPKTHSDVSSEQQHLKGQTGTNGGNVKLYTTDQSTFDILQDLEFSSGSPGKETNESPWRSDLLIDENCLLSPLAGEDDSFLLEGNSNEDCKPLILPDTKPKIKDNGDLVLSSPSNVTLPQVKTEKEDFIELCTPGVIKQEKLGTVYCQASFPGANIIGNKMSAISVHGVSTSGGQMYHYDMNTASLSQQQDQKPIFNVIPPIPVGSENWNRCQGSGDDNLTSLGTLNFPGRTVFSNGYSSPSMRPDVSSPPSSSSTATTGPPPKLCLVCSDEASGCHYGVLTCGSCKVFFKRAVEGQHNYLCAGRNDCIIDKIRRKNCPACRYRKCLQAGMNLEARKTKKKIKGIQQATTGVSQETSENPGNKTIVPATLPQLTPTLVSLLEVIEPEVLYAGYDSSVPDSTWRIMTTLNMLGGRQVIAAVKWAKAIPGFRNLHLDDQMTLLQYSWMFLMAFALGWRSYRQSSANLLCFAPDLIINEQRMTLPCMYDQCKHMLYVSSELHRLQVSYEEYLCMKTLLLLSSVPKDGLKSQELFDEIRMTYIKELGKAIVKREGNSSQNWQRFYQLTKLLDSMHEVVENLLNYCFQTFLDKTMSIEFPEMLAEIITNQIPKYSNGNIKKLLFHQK

[4] = biological target: Glucocorticoid receptor (Homo sapiens) (UniProt P04150); assay: GR-EFC Redistribution (AID 451; calls by dose curve; further: potency means the concentration at half of the fitted maximal effect); conditions: CHO-K1 GR-EFC translocation, beta-gal luminescence, 2 h
Method in brief: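 Translocation of GR-ED fusion to nuclear EA restores b-gal, read by luminescence after 1 h room-temperature detection. Engineered CHO-K1 biosensor cells, 1,000/well, exposed 2 h at 37 C to titrations up to 46 uM final.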

[5] = biological target: Mitogen-activated protein kinase 10 (Mus musculus) (UniProt Q61831); assay: JNK3 AlphaScreen Assay (AID 530; active means well fitted curve in either direction with a large enough effect, not every such curve was filed as active;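 further: kinase came from lysate of stimulated human HepG2 cells; signal reports phosphorylation of biotinylated GST-cJun 1-79 at Ser73 with 10 µM ATP; on the % scale 0 is the no-effect control and ±100 the full control effect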)
Method in brief: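 Room-temperature AlphaScreen kinase assay; pre-activated HepG2 lysate as JNK3 source, biotin-GST-cJun(1-79) substrate, 10 uM ATP, compound 15 min preincubation.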

[6] = biological target: 3',5'-cyclic-AMP phosphodiesterase 4B (Homo sapiens) (UniProt Q07343); assay: qHTS Assay for Inhibitors of PDE-IV (AID 607; active means well fitted activation curve with a large enough effect in the main read-out, with a control signal flat, not every such curve was filed as active; further: % of control where 0% means no effect)
Chain of 3',5'-cyclic-AMP phosphodiesterase 4B (Homo sapiens) (Q07343 whole entry, looked up): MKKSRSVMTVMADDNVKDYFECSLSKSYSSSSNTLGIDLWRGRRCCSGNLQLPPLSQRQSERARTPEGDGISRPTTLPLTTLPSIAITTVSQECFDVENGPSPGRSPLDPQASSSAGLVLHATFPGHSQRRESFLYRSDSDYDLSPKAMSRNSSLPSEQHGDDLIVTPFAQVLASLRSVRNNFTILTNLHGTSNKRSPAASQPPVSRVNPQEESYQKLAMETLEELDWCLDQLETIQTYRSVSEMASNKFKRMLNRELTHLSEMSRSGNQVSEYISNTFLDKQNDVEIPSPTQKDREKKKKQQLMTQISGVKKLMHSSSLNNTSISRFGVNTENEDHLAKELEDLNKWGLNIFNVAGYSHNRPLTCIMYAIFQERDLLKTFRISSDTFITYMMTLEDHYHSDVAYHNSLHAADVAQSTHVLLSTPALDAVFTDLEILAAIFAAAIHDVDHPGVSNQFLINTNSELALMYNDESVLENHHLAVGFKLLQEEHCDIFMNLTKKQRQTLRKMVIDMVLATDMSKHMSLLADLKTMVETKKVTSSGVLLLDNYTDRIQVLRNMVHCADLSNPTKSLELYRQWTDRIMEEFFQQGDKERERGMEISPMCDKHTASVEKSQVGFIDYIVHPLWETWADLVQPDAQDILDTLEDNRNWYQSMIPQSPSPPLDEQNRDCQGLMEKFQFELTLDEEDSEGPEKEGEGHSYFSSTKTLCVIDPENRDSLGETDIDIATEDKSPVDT
Method in brief: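 Cell-based read-out of cAMP via a modified cyclic nucleotide-gated channel and membrane potential dye (535/590 nm) in HEK293 cells expressing PDE4 endogenously. Compounds tested up to 22.9 uM final; 100 uM RO 20-1724 reference.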

[7] = biological target: Cytochrome P450 2C9 (Homo sapiens) (UniProt P11712); assay: qHTS Assay for Inhibitors and Substrates of Cytochrome P450 2C9 (AID 883); further: on the % scale 0 is the no-effect control and ±100 the full control effect; nearly all actives have a fitted effect of over 60% in size
Chain of Cytochrome P450 2C9 (Homo sapiens) (P11712 whole entry, looked up): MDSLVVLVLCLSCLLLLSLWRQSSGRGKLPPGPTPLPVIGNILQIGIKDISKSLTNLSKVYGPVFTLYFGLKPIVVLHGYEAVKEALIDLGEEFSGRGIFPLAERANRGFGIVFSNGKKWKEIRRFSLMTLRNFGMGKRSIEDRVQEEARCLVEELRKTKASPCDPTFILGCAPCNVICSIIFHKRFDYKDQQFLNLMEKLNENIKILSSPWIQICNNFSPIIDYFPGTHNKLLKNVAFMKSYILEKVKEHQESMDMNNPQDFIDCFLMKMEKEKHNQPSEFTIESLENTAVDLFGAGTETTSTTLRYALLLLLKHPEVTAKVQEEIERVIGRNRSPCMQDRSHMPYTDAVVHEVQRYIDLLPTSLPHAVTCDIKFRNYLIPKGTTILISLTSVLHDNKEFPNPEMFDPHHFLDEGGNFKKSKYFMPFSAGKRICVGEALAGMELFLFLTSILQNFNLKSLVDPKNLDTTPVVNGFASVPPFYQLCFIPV
Method in brief: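 Inhibition of CYP2C9 is scored as loss of luminescence, with 57uM sulphaphenazole defining 100% inhibition. Substrate Luciferin-H is used at 100uM, equal to its KM; enzyme at 10nM in 25mM KPO4, 60 min at 37C with NADPH regeneration.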

[8] = biological target: Cytochrome P450 3A4 (Homo sapiens) (UniProt P08684); assay: qHTS Assay for Inhibitors and Substrates of Cytochrome P450 3A4 (AID 884); further: potency means the concentration at half of the fitted maximal effect; nearly all actives have a fitted effect of over 50% in size
Chain of Cytochrome P450 3A4 (Homo sapiens) (P08684 whole entry, looked up): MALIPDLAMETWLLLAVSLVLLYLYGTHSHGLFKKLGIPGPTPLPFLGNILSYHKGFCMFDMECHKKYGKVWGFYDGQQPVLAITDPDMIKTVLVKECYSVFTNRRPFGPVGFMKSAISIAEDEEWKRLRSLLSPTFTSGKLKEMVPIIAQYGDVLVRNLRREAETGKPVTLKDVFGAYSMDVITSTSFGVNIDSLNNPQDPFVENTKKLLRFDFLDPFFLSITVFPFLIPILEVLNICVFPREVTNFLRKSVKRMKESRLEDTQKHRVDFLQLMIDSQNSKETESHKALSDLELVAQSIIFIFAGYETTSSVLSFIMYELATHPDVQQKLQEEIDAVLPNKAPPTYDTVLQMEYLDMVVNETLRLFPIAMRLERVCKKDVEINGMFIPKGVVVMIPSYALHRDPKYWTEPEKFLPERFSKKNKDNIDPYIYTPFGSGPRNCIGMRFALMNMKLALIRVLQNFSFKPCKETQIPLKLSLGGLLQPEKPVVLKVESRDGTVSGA
Method in brief: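 20 nM human CYP3A4 with 25 uM Luciferin-PPXE (at KM) in 200 mM KPO4, preincubated 10 min with compound; NADPH regeneration started a 60 min RT reaction. Luciferin detected by luminescence, normalized to 57 uM ketoconazole as full inhibition.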

[9] = biological target: Cytochrome P450 3A4 (Homo sapiens) (UniProt P08684); assay: qHTS Assay for Activators of Cytochrome P450 3A4 (AID 885); further: nearly all actives have a fitted effect of over 65% in size
Method in brief: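 Signal was normalized against complete inhibition by 57 uM ketoconazole. The reaction used 20nM CYP3A4 with 25uM Luciferin-PPXE, 10-min compound preincubation and a 60-min NADPH-supported step at RT.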

[10] = biological target: Cytochrome P450 2D6 (Homo sapiens) (UniProt P10635); assay: qHTS Assay for Inhibitors and Substrates of Cytochrome P450 2D6 (AID 891); further: potency means the concentration at half of the fitted maximal effect; nearly all actives have a fitted effect of over 60% in size
Chain of Cytochrome P450 2D6 (Homo sapiens) (P10635 whole entry, looked up): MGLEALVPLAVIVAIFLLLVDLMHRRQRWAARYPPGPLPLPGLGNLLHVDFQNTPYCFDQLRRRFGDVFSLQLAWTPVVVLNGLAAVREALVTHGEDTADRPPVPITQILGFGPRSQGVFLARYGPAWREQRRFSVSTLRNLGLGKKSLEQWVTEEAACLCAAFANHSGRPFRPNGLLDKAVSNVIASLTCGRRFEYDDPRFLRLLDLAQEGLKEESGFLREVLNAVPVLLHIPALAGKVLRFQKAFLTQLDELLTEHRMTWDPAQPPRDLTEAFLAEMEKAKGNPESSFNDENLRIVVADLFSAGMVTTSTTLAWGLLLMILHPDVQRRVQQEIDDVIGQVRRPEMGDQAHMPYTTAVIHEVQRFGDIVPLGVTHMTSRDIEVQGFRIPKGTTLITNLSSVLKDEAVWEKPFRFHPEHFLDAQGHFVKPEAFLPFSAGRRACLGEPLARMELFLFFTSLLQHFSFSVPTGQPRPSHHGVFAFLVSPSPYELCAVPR
Method in brief: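 Human CYP2D6 (5 nM) with 30 uM Luciferin-ME EGE (at Km) in 100 mM KPO4, compound preincubated 10 min, then NADPH regeneration system for 60 min at room temperature. Luciferin read by luminescence; normalized to 1.43 uM quinidine.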

[11] = qHTS Assay for Lipid Storage Modulators (AID 1519; calls by dose curve); conditions: Drosophila S3 cells, BODIPY lipid droplet/cell ratio, laser cytometry, cells loaded with oleic acid
Method in brief: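 Cells seeded at 5,000 per well were treated with compounds over a concentration series and loaded with oleic acid (400 uM, as added). Lipid droplet fluorescence (488 nm excitation, 500-530 nm channel) was read by laser-scanning cytometry and normalized to 20 uM Triacsin C.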

[12] = biological target: Ubiquitin carboxyl-terminal hydrolase 1 (Homo sapiens) (UniProt O94782); assay: Inhibitors of USP1/UAF1: Pilot qHTS (AID 504865);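 further: rhodamine fluorescence freed from ubiquitin-rhodamine substrate followed over time; top concentration of the series differs between compounds; on the % scale 0 is the no-effect control and ±100 the full control effect; nearly all actives have a fitted effect of over 35% in size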
Chain of Ubiquitin carboxyl-terminal hydrolase 1 (Homo sapiens) (O94782 whole entry, looked up): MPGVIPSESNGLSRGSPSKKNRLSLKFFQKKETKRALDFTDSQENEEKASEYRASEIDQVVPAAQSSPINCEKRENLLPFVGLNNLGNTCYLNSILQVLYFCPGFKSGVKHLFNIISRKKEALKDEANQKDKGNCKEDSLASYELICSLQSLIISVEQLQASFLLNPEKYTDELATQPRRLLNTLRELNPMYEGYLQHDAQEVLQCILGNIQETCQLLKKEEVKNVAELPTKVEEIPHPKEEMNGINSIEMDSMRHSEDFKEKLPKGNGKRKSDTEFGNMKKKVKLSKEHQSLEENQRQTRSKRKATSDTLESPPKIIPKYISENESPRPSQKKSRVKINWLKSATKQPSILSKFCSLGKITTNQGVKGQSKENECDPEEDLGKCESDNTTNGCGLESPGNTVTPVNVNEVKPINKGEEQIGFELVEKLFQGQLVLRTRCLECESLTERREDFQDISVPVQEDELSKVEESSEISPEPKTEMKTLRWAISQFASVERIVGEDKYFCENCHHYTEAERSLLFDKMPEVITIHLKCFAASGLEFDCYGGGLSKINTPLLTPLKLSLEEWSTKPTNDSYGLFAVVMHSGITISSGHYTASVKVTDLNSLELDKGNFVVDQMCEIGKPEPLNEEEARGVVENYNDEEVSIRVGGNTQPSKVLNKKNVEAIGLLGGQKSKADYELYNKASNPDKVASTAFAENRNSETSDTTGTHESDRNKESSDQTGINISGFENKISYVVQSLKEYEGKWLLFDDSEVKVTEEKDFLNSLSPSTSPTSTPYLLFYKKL
Method in brief: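 In 50mM HEPES pH 7.8 containing 0.5mM EDTA, 1mM TCEP, 0.1 mg/ml BSA and 0.01% Tween-20, 1nM USP1/UAF1 is exposed to compound for 15 min, then Ub-Rho (150nM final) is added and fluorescence is read over time.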

[13] = biological target: DNA dC->dU-editing enzyme APOBEC-3G (Homo sapiens) (UniProt Q9HC16); assay: qHTS for inhibitors of Vif-A3G interactions: Validation (AID 588379); further: 0% is about no effect
Chain of DNA dC->dU-editing enzyme APOBEC-3G (Homo sapiens) (Q9HC16 whole entry, looked up): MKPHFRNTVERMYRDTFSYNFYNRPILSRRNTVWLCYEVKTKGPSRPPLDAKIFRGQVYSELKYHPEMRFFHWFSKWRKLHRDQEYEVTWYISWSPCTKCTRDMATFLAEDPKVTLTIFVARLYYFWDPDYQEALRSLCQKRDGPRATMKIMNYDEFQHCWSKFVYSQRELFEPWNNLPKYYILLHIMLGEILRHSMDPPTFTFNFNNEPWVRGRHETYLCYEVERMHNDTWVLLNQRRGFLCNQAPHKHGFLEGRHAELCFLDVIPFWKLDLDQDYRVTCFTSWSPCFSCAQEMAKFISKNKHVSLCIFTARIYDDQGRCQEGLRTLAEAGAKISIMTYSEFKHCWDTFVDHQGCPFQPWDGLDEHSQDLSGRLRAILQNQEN
Method in brief: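 HeLa cells stably expressing Vif and A3G-eYFP, 700 cells/well, incubated overnight at 37 deg C, then exposed to compound overnight at 37 deg C. Inhibition of Vif-mediated degradation read as increased yellow fluorescence (Ex 488/Em 500-530) by laser-scanning cytometry.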

[14] = qHTS for Inhibitors of the Functional Ribonucleoprotein Complex (vRNP) of Lassa (LASV) Arenavirus: LASV Primary Screen - GLuc reporter signal (AID 1347082; calls by dose curve; tested in HEK293 reporter line; further: on the % scale 0 is the no-effect control and ±100 the full control effect; nearly all actives have a fitted effect of over 60% in size)
[15] = qHTS for Inhibitors of the Functional Ribonucleoprotein Complex (vRNP) of Lassa (LASV) Arenavirus: Viability assay - alamar blue signal for LASV Primary Screen (AID 1347083; calls by dose curve; tested in HEK293 reporter line; further: on the % scale 0 is the no-effect control and ±100 the full control effect; nearly all actives have a fitted effect of over 80% in size)
[16] = qHTS for Inhibitors of the Functional Ribonucleoprotein Complex (vRNP) of Lymphocytic Choriomeningitis Arenaviruses (LCMV): Viability assay - alamar blue signal for LCMV Primary Screen (AID 1347085; calls by dose curve; tested in HEK293 reporter line; further: on the % scale 0 is the no-effect control and ±100 the full control effect; nearly all actives have a fitted effect of over 80% in size)
[17] = biological target: Nucleoprotein (Lymphocytic choriomeningitis virus (strain Armstrong)) (UniProt P09992); assay: qHTS for Inhibitors of the Functional Ribonucleoprotein Complex (vRNP) of Lymphocytic Choriomeningitis Arenaviruses (LCMV): LCMV Primary Screen - GLuc reporter signal (AID 1347086; calls by dose curve; further: on the % scale 0 is the no-effect control and ±100 the full control effect; nearly all actives have a fitted effect of over 70% in size)
[18] = system: Zika virus NS2B-NS3 protease; assay: Primary screen GU AMC qHTS for Zika virus inhibitors (AID 1347154);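 further: 0% = no-inhibitor control and -100% = no-enzyme control; nearly all actives have a fitted effect of over 70% in size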
Method in brief: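 Fluorogenic AMC-substrate cleavage by noncovalent NS2B-NS3 protease complex (25 nM, pH 8.0 Tris buffer with Tween 20) followed for 15 minutes at room temperature (~20% conversion). Percent inhibition from ex340/em450 signal change, fitted by 4-parameter Hill equation.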

[19] = system: Zika virus NS2B-NS3 protease (linked construct); assay: Primary screen NINDS Rhodamine qHTS for Zika virus inhibitors (AID 1347160); further: on the % scale 0 is the no-effect control and ±100 the full control effect; nearly all actives have a fitted effect of over 55% in size
Method in brief: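 In 10 mM Tris-HCl pH 8.0 containing 0.01% Tween 20, linked NS2B-NS3 protease (25 nM final) is exposed to test compounds for 15 min. Cleavage of 1.5 microM Rhodamine110 substrate is tracked by fluorescence over 15 min.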

[20] = OV-KATE Cancer Cell Toxicity qHTS against the NCATS CANVASS Library (AID 1347345); further: on the % scale 0 is the no-effect control and ±100 the full control effect
Method in brief: (§1)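 Quantitative HTS format: an 11-concentration series was applied to 1000 cells/well following a 4-hour attachment. Cultures ran 72 hours before ATP luminescence detection by CellTiter-Glo.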

[21] = UWB1.289 Cancer Cell Toxicity qHTS against the NCATS CANVASS Library (AID 1347347); further: on the % scale 0 is the no-effect control and ±100 the full control effect; nearly all actives have a fitted effect of over 60% in size
Method in brief: as §1

[22] = OV-SAHO Cancer Cell Toxicity qHTS against the NCATS CANVASS Library (AID 1347348); further: on the % scale 0 is the no-effect control and ±100 the full control effect; nearly all actives have a fitted effect of over 55% in size
Method in brief: as §1

[23] = SW1088 Cancer Cell Toxicity qHTS against the NCATS CANVASS Library (AID 1347350); further: nearly all actives have a fitted effect of over 75% in size
Method in brief: as §1

[24] = U-118MG Cancer Cell Toxicity qHTS against the NCATS CANVASS Library (AID 1347351); further: on the % scale 0 is the no-effect control and ±100 the full control effect
Method in brief: as §1

[25] = COV-362 Cancer Cell Toxicity qHTS against the NCATS CANVASS Library (AID 1347352); further: on the % scale 0 is the no-effect control and ±100 the full control effect
Method in brief: (§2)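 Cells were seeded at 1000 per well and allowed to settle 4 hours at 37 degrees C before pin transfer of compounds as an 11-point series. Viability was read by CellTiter-Glo luminescence after 72 hours' exposure.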

[26] = A2780 Cisplatin Sensitive Ovarian Cancer Cell Toxicity qHTS against the NCATS CANVASS Library (AID 1347353); further: nearly all actives have a fitted effect of over 60% in size
Method in brief: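 A2780 cisplatin-sensitive cells (750 per well) were seeded, left 4 h at 37 °C, then pin-dosed in an 11-point series. After 72 h at 37 °C/5% CO2, viability was measured as ATPLite luminescence.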

[27] = UWB1.289-WTBRCA1 Cancer Cell Toxicity qHTS against the NCATS CANVASS Library (AID 1347354)
Method in brief: as §2

CN(C)Cc1c[nH]c2ccccc12
-14%: max response ([11]; measured here: cell count channel max response) | max response ([11]; measured here: lipid channel max response)
inactive: Potency [1] | activity change, negative = inhibition [2] 1.81% | Potency [3] > 20.6 µM and > 46 µM | Potency [4] > 20.6 µM and > 46 µM | outcome [5] | Potency [6] | Potency [7] | Potency [9] | activity change, negative = inhibition ([11]; at 25.7 µM (top of the series)) -1.33% | Potency [12] | Potency [13] | Potency [14] | Potency [15] | Potency [16] | Potency [17] | Potency [18] | Potency [19] | Potency [20] | Potency [21] | Potency [22] | Potency [23] | Potency [24] | Potency [25] | Potency [26] | Potency [27]
active: Potency [8] 15.8 µM | Potency [10] 158 nM and 10 µM
